Out of some 320,000 compounds screened, about 2,100 (0.66%) were called active. Another 53% or so got no clear call; they are omitted. The call rests on the fitted dose curve; in most records, active means well fitted inhibition curve with a large enough effect in the signal ratio, with a control signal flat (not every such curve was filed as active); inconclusive means small, poorly fitted or top-dose-only effect, or effect the other way, or a change in a side signal; inactive means flat fitted curve, though single readings scatter; the % refers to the signal ratio. Many of the other results were omitted from the sample, so actives are more common in it than they were.
Assay: qHTS Assay for Lipid Storage Modulators in Drosophila S3 Cells;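 on cell number change: cells counted by Cell Tracker Red CMTPX staining in the red channel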; on lipid storage change, negative = inhibition: on the % scale 0 is the no-effect control and ±100 the full control effect
Conditions: BODIPY lipid droplet fluorescence, 18-24 h, cells fed with added oleic acid; cell number change: measured here: cell count max response; series mostly up to 46.1 µM; lipid storage change, negative = inhibition: at the top concentration
Procedure, shortened: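 Drosophila S3 cells loaded with oleic acid (400 uM, as added) and compounds at several concentrations; lipid droplets imaged by 488-nm laser-scanning cytometry, 500–530 nm intensity and object ratio to cell channel. Percent activity normalized to 20 uM Triacsin C.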
In the case of `COC(=O)[C@H](CCSC)NC(=O)Nc1ccc(C(C)=O)cc1`, the “lipid storage change, negative = inhibition” value is reported as -13.7% (inactive) and the cell number change is reported as 0.814%.
With `Brc1cccc(-c2nnc(-c3ccccc3)o2)c1` the “lipid storage change, negative = inhibition” value was 2.23% (inactive) and the cell number change was 1.68%.
For `CCN(CC)c1ccc(/C=C(/C#N)c2nc3ccccc3[nH]2)c(OC(C)C)c1`, the Potency was 3.66 µM (active).
For `CC(C)c1nc2ccc(C(=O)O)cc2[nH]1`, the Potency was 23.1 µM (active) and the cell number change was -0.0603%.
For `Cc1ccc(NC(=O)c2cc(=O)[nH]c3ccc(S(=O)(=O)N4CCOCC4)cc23)nc1`, the cell number change was -6.73% and the lipid storage change, negative = inhibition was 11.8% [at 0.0737 µM] (inactive).
For `COc1cc2[nH]c(=O)n(Cc3ccc(C(=O)NC4CCCC4)cc3)c(=O)c2cc1OC`, the “outcome” value was “inactive”.
With `COc1ccc(NC(=O)c2cc(S(=O)(=O)N3CCCCC3)ccc2OC)cc1` the “lipid storage change, negative = inhibition” value was -28.8% (inactive) and the cell number change was -15.6%.
With `COc1ccc(N2C(=O)c3ccccc3C2=O)cc1` the “lipid storage change, negative = inhibition” value was 19% (inactive) and the cell number change was 2.95%.
In the case of `Oc1ccccc1-n1c(-c2ccccc2)ccc1-c1ccccc1`, the Potency is reported as 2.06 µM (active) and the cell number change is reported as -6.63%.
For `O=C(O)c1ccc(-c2nc(-c3ccc(Cl)c(Cl)c3)cs2)cc1`, the “lipid storage change, negative = inhibition” value was 8.4% (inactive) and the cell number change was 6.89%.
With `N#CCCN(C(=O)COc1ccc(C#N)cc1)c1ccc(F)cc1` the “lipid storage change, negative = inhibition” value was -8.49% (inactive) and the cell number change was 6.15%.
For `Cc1ccccc1NC(=O)CN1CCN(C(=O)c2ccco2)CC1`, the “lipid storage change, negative = inhibition” value was -7.52% (inactive) and the cell number change was 25%.
For `CCc1cc(C(=O)OC)c(NC(=O)CN2CCN(C(=O)c3ccco3)CC2)s1`, the “lipid storage change, negative = inhibition” value was -16.1% (inactive) and the cell number change was 13.8%.
In the case of `CC(C)Sc1nnc([C@@H]2CCCN2C(=O)OC(C)(C)C)o1`, the Potency is reported as 32.6 µM (active) and the cell number change is reported as -3.74%.
In the case of `Cc1cccc(-c2noc(CN(C(=O)C34CC5CC(CC(C5)C3)C4)C(C)C)n2)c1`, the “lipid storage change, negative = inhibition” value is reported as 24.8% (inactive) and the cell number change is reported as 15.9%.
In the case of `O=C1CC(c2ccccc2)CN1S(=O)(=O)c1ccccc1` (stereo not drawn), the Potency is reported as 20.6 µM (active) and the cell number change is reported as -20.2%.
For `COCCCNC(=O)c1c(N)n(/N=C/c2ccccn2)c2nc3ccccc3nc12`, the Potency was 7.31 µM (active).
With `Cc1cc(NC(=O)CCC(=O)N(CC(=O)NCC2CCCO2)c2ccc(C)c(C)c2)no1` (stereo not drawn) the Potency was 1.03 µM (active) and the cell number change was -10%.
In the case of `CCN(C(=O)CCC(=O)N(CC)c1ccccc1)c1ccccc1`, the “lipid storage change, negative = inhibition” value is reported as 15.9% (inactive) and the cell number change is reported as -0.108%.
For `O=C(Nc1cccc(NC(=O)c2ccc(Br)o2)c1)c1ccccc1`, the “outcome” value was “inactive” and the cell number change was -12.9%.
With `COc1cc(C(c2c(C)[nH][nH]c2=O)c2c(C)[nH][nH]c2=O)ccc1OS(=O)(=O)c1ccccc1` the “outcome” value was “inactive” and the cell number change was -3.94%.
With `O=S(=O)(Nc1ccc(Cl)cn1)c1ccccc1` the “lipid storage change, negative = inhibition” value was -4.96% (inactive) and the cell number change was 14.4%.
For `O=C(CCc1nnc(C2(c3ccc(Cl)cc3)CCC2)o1)NC1CC1`, the “lipid storage change, negative = inhibition” value was 0.737% (inactive) and the cell number change was 6.23%.
With `c1ccc(-c2nc(-c3nccc4ccccc34)oc2-c2ccccc2)cc1` the “lipid storage change, negative = inhibition” value was 3.9% (inactive) and the cell number change was -5.47%.
For `COc1ccc(OC)c(/C=C/C(=O)NCCc2nc3ccccc3[nH]2)c1`, the “lipid storage change, negative = inhibition” value was -16.4% (inactive) and the cell number change was -6.41%.
With `CC1CC(NC(=O)c2cc3c(=O)n4ccccc4nc3n2C)CC(C)(C)C1` (stereo not drawn) the Potency was 18.4 µM (active) and the cell number change was 3.3%.
With `CCN(Cc1ccccc1)C(=O)CS(=O)(=O)c1ccccc1` the “lipid storage change, negative = inhibition” value was -5.16% (inactive) and the cell number change was 0.704%.
In the case of `CN(C(=O)c1ccccc1Cl)c1ccccc1`, the “lipid storage change, negative = inhibition” value is reported as -1.64% (inactive).
In the case of `CCC(C)Sc1ccc(-c2nc3ccc(C)cn3c2NC2CCCCC2)cc1` (stereo not drawn), the “lipid storage change, negative = inhibition” value is reported as 15.5% (inactive) and the cell number change is reported as -1.01%.
In the case of `O=[N+]([O-])c1ccc(-c2ccc(S(=O)(=O)N3CCOCC3)cc2)cc1`, the “lipid storage change, negative = inhibition” value is reported as 20.9% (inactive) and the cell number change is reported as -1.81%.
For `Cn1nc([N+](=O)[O-])nc1Sc1ccc(Cl)cc1`, the “outcome” value was “inactive” and the cell number change was 9.49%.
With `CN1CCN(C(=O)CCCN2C(=O)/C(=C/c3ccccc3)SC2=S)CC1` the Potency was 8.2 µM (active) and the cell number change was 3.91%.
For `COc1ccc(OC)c(/C=C/C(=O)N2CCCc3ccccc32)c1`, the “lipid storage change, negative = inhibition” value was -2.46% (inactive).
With `COc1cccc(N(CC(=O)NCCSCc2ccc(Cl)cc2)S(C)(=O)=O)c1` the “lipid storage change, negative = inhibition” value was -30.8% (inactive) and the cell number change was -16.4%.
For `CCC(C)(C)n1nnnc1C(c1cccnc1)N1CCN(c2cccc(C(F)(F)F)c2)CC1` (stereo not drawn), the “lipid storage change, negative = inhibition” value was -18.5% (inactive) and the cell number change was -8.43%.
For `CCOc1ccc(S(=O)(=O)N2CCCC(C(=O)N3CCOCC3)C2)cc1C` (stereo not drawn), the Potency was 2.31 µM (active) and the cell number change was -23.5%.
For `CC(=O)NC1=NN(C(C)=O)C(C)(CS(=O)(=O)c2ccc(Cl)cc2)S1` (stereo not drawn), the “lipid storage change, negative = inhibition” value was 5.98% (inactive) and the cell number change was -3.99%.
In the case of `CCN(CC)C(=O)CSc1nnc(-c2ccco2)n1Cc1ccco1`, the “outcome” value is reported as “inactive” and the cell number change is reported as -5.34%.
For `CC(=O)C(=Cc1ccc(O)cc1)C(C)=O`, the “lipid storage change, negative = inhibition” value was -1.96% (inactive) and the cell number change was -7.54%.
With `CCCc1cc(=O)oc2cc(C)cc(OCC(=O)NCCCn3ccnc3)c12` the “outcome” value was “inactive” and the cell number change was 0.597%.
With `O=C(c1ccc(F)c(F)c1)N1CCCc2ccccc21` the “outcome” value was “inactive” and the cell number change was 4.4%.
With `CCOc1ccc(CNC2CCCCCCC2)cc1OC` the “lipid storage change, negative = inhibition” value was -10.8% (inactive) and the cell number change was -6.56%.
With `Cc1cc(Cl)c(S(=O)(=O)NC(C(=O)O)c2ccccc2)cc1OCC(N)=O` (stereo not drawn) the “outcome” value was “inactive” and the cell number change was 6.34%.
In the case of `O=C1OCCC1Sc1nnc(-c2ccc3c(c2)OCO3)o1` (stereo not drawn), the “lipid storage change, negative = inhibition” value is reported as 5.11% (inactive) and the cell number change is reported as 15.3%.
For `CC(C)Cn1c(CCCNC(=O)c2ccco2)nc2ccccc21`, the “outcome” value was “inactive”.
With `Cc1cc2c(cc1S(=O)(=O)N(C)c1ccccc1)NC(=O)CO2` the “lipid storage change, negative = inhibition” value was -11.8% (inactive) and the cell number change was -11.6%.
In the case of `O=C(CN1CCN(C(=O)c2ccco2)CC1)Nc1cc(Cl)ccc1Cl`, the “lipid storage change, negative = inhibition” value is reported as -22.6% (inactive) and the cell number change is reported as -13.1%.

Reference: PubChem BioAssay AID2685 (National Center for Advancing Translational Sciences (NCATS), 2010)
Potency means the concentration at half of the fitted maximal effect.
